Measurements taken from PubChem BioAssay AID720517 (National Center for Advancing Translational Sciences (NCATS), 2013).
Records with an inconclusive call do not appear. Unmarked numbers belong to inactive results. Calls come from the whole dose curve; as a rule, active = well fitted activation curve with a large enough effect; inconclusive = small, poorly fitted or top-dose-only effect; inactive = flat fitted curve, though single readings scatter.

experiment: qHTS for Inhibitors of Cell Surface uPA Generation: FP59 Counterscreen for Cherry-picked Compounds; conditions: FP59 anthrax toxin cytotoxicity counterscreen, cells; series mostly up to 115 µM; activity (protection from FP59): at the top concentration; note: 0% is about no effect

| SMILES | activity (protection from FP59) |
| --- | --- |
| Cc1ccc(C(=O)NNC(=O)CNc2cccc(Cl)c2)cc1 | -1.44% |
| CC1CC(=O)Nc2ccccc2N1C(=O)Cn1cnc2ccc(Br)cc2c1=O (stereo unspecified) | -1.21% |
| Oc1ccc(/C=N/Nc2cccc(Cl)n2)c(O)c1 | -1.59% |
| O=C1c2ccccc2[C@@H]2C[C@H](NC34CC5CC(CC(C5)C3)C4)[C@@H](O)CCN12 | -1.36% |
| CC(C)(C)S(=O)(=O)N1C[C@H]2CC/C=C\C/C(c3ccccc3)=C\2[C@@H]1CCO | 0.45% |
| CC(Sc1nnc2ccccn12)C(=O)NCc1ccc2c(c1)OCO2 (stereo unspecified) | -1.47% |
| CC(OC(=O)c1cccc(-n2cnnn2)c1)C(=O)Nc1ccc(F)c(F)c1F (stereo unspecified) | -1.35% |
| Cc1nc2ncccn2c1-c1csc(Nc2ccc(S(N)(=O)=O)cc2)n1 | -0.455% |
| CSCC[C@H](NC(=O)[C@H](Cc1ccccc1)n1c(=O)[nH]c2ccccc2c1=O)C(=O)N1CCC[C@@H]1C(=O)O | -1.24% |
| Cc1ccc(NC(=O)CC2OC(=O)c3ccccc32)cc1S(=O)(=O)N1CCOCC1 (stereo unspecified) | -1.31% |
| CCCCn1c(N)c(N(Cc2ccccc2OC)C(=O)COc2ccc(C)cc2)c(=O)[nH]c1=O | -1.37% |
| CC(O)[C@H]1CNC(=O)C(=O)N1CCc1cccc(F)c1 (stereo partly specified) | -1.32% |
| CCOc1ccccc1N(CC(=O)Nc1ccc(OC)cc1)S(=O)(=O)c1ccccc1 | 7.21% |
| NC(=O)CC(NC(=O)Cc1cccc2ccccc12)c1ccc(N2CCN(c3ccc(F)cc3)CC2)c([N+](=O)[O-])c1 (stereo unspecified) | -1.4% |
| COc1ccccc1C(=O)Nc1cccc(C(=O)c2ccccc2)c1 | -0.645% |
| CCOc1ccc(Cl)cc1/C=N/NC(=O)c1ccccc1 | -0.63% |
